Data from PubChem BioAssay (NCATS).
Results filed as inconclusive are left out. Active and inactive are the calls of the source. Calls follow the shape of the dose curve; as a rule, active = well fitted inhibition curve with a large enough effect; inconclusive = small, poorly fitted or top-dose-only effect; inactive = flat fitted curve, though single readings scatter.

These compounds were tested on CP329 (assay: qHTS profiling for inhibitors of Plasmodium falciparum proliferation (AID 504749; also: nearly all actives have a fitted effect of over 60% in size)). Settings: P. falciparum in erythrocytes, SYBR Green DNA, 72 h; series mostly up to 28.7 µM.
Method in brief: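 SYBR Green fluorescence of parasite DNA, read after lysis and overnight dark incubation, measured growth over 72 h in erythrocyte culture at 0.3% parasitemia and 2.5% hematocrit. Data normalised to DMSO and 0.29 uM artemisinin, with plate-drift correction.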
Potency is read from the fitted curve at half-maximal effect.

Potency, inactive:
NC(=O)C1CC2(NC(=O)NC2=O)c2cc(F)ccc2O1 (stereo unspecified)
CN1[C@@H]2CC[C@@H]1CC(OC(=O)[C@H](CO)c1ccccc1)C2 (stereo partly specified)
CCCCCCCCCCCC(=O)OCC(O)C1OCC(O)C1O (stereo unspecified)
C/C1=C2/[N-]C(C(CC(N)=O)[C@@]2(C)CCC(=O)NCC(C)OP(=O)([O-])O[C@H]2[C@@H](O)[C@@H](n3cnc4cc(C)c(C)cc43)O[C@@H]2CO)[C@]2(C)N=C(/C(C)=C3N=C(/C=C4N=C1C(CCC(N)=O)C\4(C)C)[C@@H](CCC(N)=O)[C@]\3(C)CC(N)=O)[C@@H](CCC(N)=O)[C@]2(C)CC(N)=O.CC(=O)O.[Co] (stereo partly specified)
CC1(C)OC[C@@H]2O[C@@]3(C(=O)O)OC(C)(C)O[C@@H]3[C@@H]2O1
Cc1ccccc1N1C(=O)c2cc(N)ccc2N/C1=C\F
O=C1C(I)=CC(=C(c2cc(I)c(O)c(I)c2)c2ccccc2C(=O)O)C=C1I
NC(=O)NC(CCC(=O)O)C(=O)O (stereo unspecified)

Potency, active:
CC[C@@]1(O)C[C@H](O[C@H]2C[C@@H](N(C)C)[C@@H](O[C@H]3C[C@@H](O)[C@@H](O[C@H]4CCC(=O)[C@@H](C)O4)[C@@H](C)O3)[C@@H](C)O2)c2c(cc3c(c2O)C(=O)c2c(O)cccc2C3=O)[C@H]1C(=O)OC 0.849 µM
CCC(C(=O)O)C1OC(C(C)C(O)C(C)C(=O)C(CC)C2OC3(C=CC(O)C4(CCC(C)(C5CCC(O)(CC)C(C)O5)O4)O3)C(C)CC2C)C(C)CC1C (stereo unspecified) 0.0953 µM
COC1CC2CCC(C)[C@](O)(O2)C(=O)C(=O)N2CCCCC2C(=O)OC(C(C)CC2CCC(O)C(OC)C2)CC(=O)C(C)/C=C(/C)C(O)C(OC)C(=O)C(C)CC(C)C=CC=C/C=C\1C (stereo partly specified) 4.26 µM
